Source: PubChem BioAssay
CCT modulator: changes cytosolic chaperonin activity; 0.3% of 360,000 active; activity change, % (no concentration beside the values), hits read low; purified chaperonin ATPase assay, HTRF ADP detection, 30 min; in the data active = activity change below about -30%
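We incubate TRiC, 40 or 20 nM final, with library compounds at 76 uM and 10 uM ATP for 30 min at 37 °C. ADP formed is detected with Transcreener HTRF reagents after 30 min at room temperature.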
Sfp PPTase inh: inhibitors of Bacillus subtilis Sfp phosphopantetheinyl transferase; Biochemical Sfp PPTase activity, qHTS; Potency, µM, for the others: largest response in the series, negative = inhibition, most hits filed as inhibitors; 3.5% of 310,000 active;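 also: the enzyme is Sfp with the accession as filed and its product quenches rhodamine fluorescence; potency is read from the fitted curve at half-maximal effect; 0% = enzyme reaction without inhibitor and -100% = no enzyme wells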
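Buffer: 50 mM Hepes-Na pH 7.6, 10 mM MgCl2, 0.01% Nonidet P-40, 0.01% BSA. Enzyme 15 nM, pre-exposed to compound 15 min; substrates then added and fluorescence change tracked over 30 min.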
MmCpn inh: inhibitors of Methanococcus maripaludis chaperonin TRiC (MmCpn); purified Mm-Cpn ATPase, ADP Transcreener TR-FRET; AID 504842; 0.031% of 330,000 active; Potency, µM (doses to about 76.9 µM), for inactives: at the top dose activity, negative = inhibition, hits mostly inhibitors; also: potency is read from the fitted curve at half-maximal effect; nearly all actives have a fitted effect of over 80% in size
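ATP (10 uM final) was added to archaeal chaperonin (25 nM final) after 10 min exposure to test compound at 37°C; after 30 min further incubation, ADP was detected by competitive TR-FRET.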
G9a inh: blocks human histone lysine methyltransferase G9a; Q96KQ7; 8.8% of 350,000 active; Potency, µM (top dose mostly 102 µM), inactives show at the highest dose activity, negative = inhibition, hits mostly inhibitors; G9a H3K9 monomethylation, AlphaScreen, 2 h; also: potency is read from the fitted curve at half-maximal effect; nearly all actives have a fitted effect of over 75% in size
Target sequence (Q96KQ7 913-1193 limits assumed): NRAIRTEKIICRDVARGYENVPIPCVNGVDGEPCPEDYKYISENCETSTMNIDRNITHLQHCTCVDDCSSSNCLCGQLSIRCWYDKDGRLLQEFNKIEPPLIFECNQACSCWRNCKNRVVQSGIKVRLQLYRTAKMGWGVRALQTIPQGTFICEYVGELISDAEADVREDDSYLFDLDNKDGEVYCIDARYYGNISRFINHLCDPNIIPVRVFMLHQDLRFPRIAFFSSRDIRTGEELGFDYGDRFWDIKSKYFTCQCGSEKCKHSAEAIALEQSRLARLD
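AlphaScreen detection with an anti-monomethyl H3K9 antibody quantified product after a 2 h room-temperature reaction containing 500 nM biotinylated H3K9 peptide, 20 µM SAM and 20 nM enzyme, which had been preincubated 15 min with compound.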
PLK1 PBD inh: blocks phosphopeptide binding to human PLK1 polo-box domain. Plk1 PBD binding of FITC phosphopeptide, fluorescence polarization. Potency, µM, without a hit: max response, negative = inhibition, hits mostly inhibitors. AID 720504. 2.8% of 360,000 active. P53350; also: potency is read from the fitted curve at half-maximal effect; series mostly up to about 57 µM; nearly all actives have a fitted effect of over 65% in size
VDR inh: vitamin D3 receptor (human) inhibition | VDR-SRC2-3 peptide fluorescence polarization, 2 h | Potency, µM, for the others: max response, negative = inhibition, usual class: inhibitors | 0.93% of 400,000 active | AID 504847; also: potency is read from the fitted curve at half-maximal effect
Target sequence (P11473 whole entry, looked up): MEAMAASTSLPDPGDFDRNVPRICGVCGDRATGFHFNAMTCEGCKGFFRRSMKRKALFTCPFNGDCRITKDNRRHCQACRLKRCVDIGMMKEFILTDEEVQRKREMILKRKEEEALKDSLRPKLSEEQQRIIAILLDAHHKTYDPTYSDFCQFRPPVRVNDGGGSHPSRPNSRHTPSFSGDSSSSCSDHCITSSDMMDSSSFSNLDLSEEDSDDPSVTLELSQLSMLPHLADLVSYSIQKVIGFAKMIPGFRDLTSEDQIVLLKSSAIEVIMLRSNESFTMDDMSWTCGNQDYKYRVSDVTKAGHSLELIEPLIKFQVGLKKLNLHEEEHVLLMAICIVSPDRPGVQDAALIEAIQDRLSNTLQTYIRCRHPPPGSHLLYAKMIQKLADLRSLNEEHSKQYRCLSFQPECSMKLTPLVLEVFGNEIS
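Measured by FP: displacement of SRC2-3 coactivator peptide from VDR by library compounds, following a two-hour ambient incubation.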
* marks the source's active call; other numbers are inactive results; ? = inconclusive; . = no result given; [ ] = another dose, or the depositor's remark. An excerpt weighted towards active compounds, which were near 10% of everything screened. Unless noted, calls follow the shape of the dose curve; as a rule, active = well fitted curve in the direction sought with a large enough effect; inconclusive = small, poorly fitted or top-dose-only effect, or another doubt; inactive = no such curve, though single readings can be large; an effect the other way counts as inactive or inconclusive. Unless noted, % is scaled to controls: 0 for no effect and ±100 for the full control effect.

SMILES | CCT modulator | Sfp PPTase inh | MmCpn inh | G9a inh | PLK1 PBD inh | VDR inh
O=C(/C=C/c1ccc2c(c1)OCO2)c1cccs1 | . | 71µM* | . | . | . | 20µM*
CC(NC(=O)Cn1c(=O)[nH]c2ccsc2c1=O)C12CC3CC(CC(C3)C1)C2 (stereo not drawn) | 2 | -21% | 0% | 9% | 2% | -10%
CCN(Cc1ccccc1)S(=O)(=O)c1ccc(C(=O)N(CCCN(C)C)c2nc3cc4c(cc3s2)OCO4)cc1 | 1 | 56µM* | 3% | . | 0% | -2%
CCCC(=O)O[C@]1(C(=O)CCl)[C@H](C)C[C@@H]2[C@H]3CCC4=CC(=O)C=C[C@]4(C)[C@@]3(F)C(=O)C[C@@]21C | . | 11% | . | -27%[12.7 µM] | . | -10%
CCCn1c(C)nc2c(N3CCC(N(C)C)C3)nc(C)nc21 (stereo not drawn) | . | 25% | . | . | . | .
COc1ccccc1N=Nc1[nH]c2ccc(C)cc2c1O | 1 | 7% | 1% | 11µM* | 3% | 2%
COc1ccc(C(c2c(C)[nH]n(-c3ccccc3)c2=O)c2c(C)[nH]n(-c3ccccc3)c2=O)cc1OC | -21 | 1% | -11% | ? | 2.7µM* | -8%
CC(=O)c1nnn(-c2ccc(C)cc2Cl)c1C | . | . | . | 6%[59 µM] | . | 18%
COc1ccc(C2CC(c3cccs3)=NN2S(=O)(=O)c2ccc(C)cc2)cc1 (stereo not drawn) | 2 | . | . | . | 2% | 6%
O=C(CCC(=O)N1CCN(S(=O)(=O)c2ccc3ccccc3c2)CC1)Nc1cc(Cl)cc(Cl)c1 | 0 | 11% | -4% | 2% | 1% | 3%
COc1cccc(CNS(=O)(=O)c2ccccc2Br)c1OC | -2 | . | . | . | 19µM* | ?
CCOc1ccc(S(=O)(=O)N2CCN(C(=O)CCOc3ccccc3C)CC2)cc1 | -3 | . | 0% | 13µM* | 2% | -8%
COc1ccc(NC(=S)NCCc2ccccc2OC)c(OC)c1 | -3 | 89µM* | 0% | ? | -15% | 3%
CC1=C(C(=O)OCc2ccccc2)C(c2ccccc2Cl)NC(=O)N1CCCC(=O)O (stereo not drawn) | 2 | 3% | -2% | -11% | -3% | -20%
Cc1nc2cnc(N(C)C)nc2n(CCc2ccccc2)c1=O | . | 3% | . | -2%[0.501 µM] | . | -10%
CCCOc1cccc(C2c3c(-c4ccccc4O)n[nH]c3C(=O)N2Cc2ccco2)c1 (stereo not drawn) | . | . | . | -35%[59 µM] | . | 13%
Cc1oc(-c2ccc(C(=O)NCc3ccc(Cl)cc3)cc2)nc1CS(=O)(=O)c1ccccc1 | . | . | . | ? | . | 9%
O=[N+]([O-])c1ccc(Cl)c2c1C1C=CCC1C(c1ccccn1)N2 (stereo not drawn) | -3 | 28µM* | 1% | 20µM* | -23% | ?
Cc1ccc2nc(Nc3cccc(C(F)(F)F)c3)c3nnnn3c2c1 | . | . | . | 6%[59 µM] | . | 13%
COc1ccc(C)cc1NC(=O)NC1CCN(Cc2ccccc2)CC1 | -1 | 1% | 1% | 14µM* | -3% | -4%
OC(COc1ccc2ccccc2c1Cl)CN1CCOCC1 (stereo not drawn) | -32* | 13% | ? | 2%[59 µM] | -6% | -12%
CN(C)c1ccc(/C=N/NC(=S)NCc2ccccc2)cc1 | 0 | 27% | -5% | ? | 24µM* | -27%
CCOC(=O)c1c(C)oc2ncnc(N3CCN(c4cccc(Cl)c4)CC3)c12 | . | . | . | -18%[59 µM] | . | -6%
CCN(Cc1ccncc1)Cc1cn[nH]c1-c1ccc(OC)cc1F | 0 | 6% | 1% | 50µM* | 0% | 3%
COc1cccc(-c2oc3ccc(C)cc3c(=O)c2O)c1 | . | . | . | 62%[59 µM] | . | -1%
SMILES | CCT modulator | Sfp PPTase inh | MmCpn inh | G9a inh | PLK1 PBD inh | VDR inh
O=c1oc2ccc(F)cc2cc1-c1nc(-c2cccs2)no1 | . | . | . | -1%[59 µM] | . | 0%
CCOC(=O)c1ccc(N2C(=O)CC(N3CCCC(C)C3)C2=O)cc1 (stereo not drawn) | 1 | -22% | 0% | 10µM* | -3% | 5%
Cc1cccc(OCC(=O)Nc2ccc(N3CCCC3)cc2)c1C | -1 | ? | -1% | 28µM* | -11% | 13%
Cc1ccc2c(c1)c1c3n2CCN(CCC#N)C3CCC1 (stereo not drawn) | 1 | . | . | . | -3% | .
C=C1CC[C@H](O)C/C1=C/C=C1\CCC[C@]2(C)[C@H]1CC[C@H]2[C@@H](C)/C=C\[C@@H](C)C(C)C | . | ? | . | ? | . | -9%
CCC(=O)N1CCN(c2ccc(NC(=O)COc3ccc(C)cc3C)cc2)CC1 | 1 | -3% | -3% | ? | -10% | 7%
CC1COC(=O)O1 (stereo not drawn) | . | 0% | . | . | . | -1%
O=c1[nH]nc(N/N=C/c2ccc(Cl)cc2Cl)c(=O)[nH]1 | -4 | 56µM* | -13% | ? | 24µM* | ?
O=C(CN1C(=O)/C(=C/c2ccc(Cl)cc2)SC1=S)NC1C=CS(=O)(=O)C1 (stereo not drawn) | -1 | 40µM* | -1% | 61%[59 µM] | -18% | -7%
CCOc1ccc(N2C(=O)c3cccnc3C2Nc2ccc(Cl)cc2)cc1 (stereo not drawn) | 0 | 10% | -2% | -11%[59 µM] | -4% | 11%
COc1ccc(-c2nc3ccccn3c2Nc2ccccc2C)cc1 | . | . | . | . | . | -5%
COc1ccc2c(CNCc3cccs3)c(C(=O)O)n(Cc3cccc(F)c3)c2c1 | . | . | . | ? | . | 3%
Cc1cc(NC(=O)C(C)(C)Oc2ccc(Cl)cc2)cc(-c2nc3ncccc3o2)c1O | . | . | . | 13%[59 µM] | . | 10%
O=c1[nH]c(Cc2ccccc2)nc2scc(-c3ccccc3)c12 | 0 | 14% | -3% | -9% | 1% | -10%
CN1CCN(CCCNC(=O)c2cnn(-c3ccccc3)c2-n2cccc2)CC1 | . | . | . | 2%[59 µM] | . | -8%
CCOc1ccc(NC(=O)c2c(Nc3ccccc3C)sc(C(=O)c3ccccc3)c2N)cc1 | . | . | . | 13µM* | . | 18%
Oc1ccc2ccccc2c1C1Nc2cccc3cccc(c23)N1 | -1 | -9% | 0% | 5µM* | -9% | -11%
COC(=O)c1ccccc1NC(=O)C1=CC(c2cccs2)=NS(=O)(=O)N1C | 0 | 18% | -1% | 5% | -4% | -16%
Cn1c(=S)[nH]c(=O)c2ncc(=O)[nH]c21 | 0 | 71µM* | 3% | ? | -4% | 6%
Fc1ccccc1/C=N/n1cnnc1 | 1 | 13% | 0% | 9%[59 µM] | 0% | -3%
NC[C@@H]1O[C@@H](O[C@H]2[C@H](O)[C@H](O[C@@H]3O[C@H](CO)[C@@H](O)[C@H](N)[C@@H]3O)[C@@H](N)C[C@H]2N)[C@H](N)C[C@@H]1O | . | 9% | . | 31%[21.5 µM] | . | 11%
CCCCn1c(N)c(N(CCOC)C(=O)c2ccc(-c3ccc(C(C)=O)cc3)o2)c(=O)[nH]c1=O | 4 | . | 0% | 13µM* | -1% | -1%
COc1ccc(-c2nnc(NC(=O)C3=COCCO3)o2)cc1 | -2 | 4% | 3% | -24%[59 µM] | -4% | 0%
COC1=CC(=NCl)C=CC1=NCl | -2 | . | . | . | 13µM* | .
